Source: PubChem BioAssay (Tox21)
Results filed as inconclusive are left out. Active and inactive are the calls of the source. Unless noted, calls follow the shape of the dose curve; as a rule, active = well fitted curve in the direction sought with a large enough effect in the repeat runs; inconclusive = weak or mixed curves; inactive = no such curve, though single readings can be large; an effect the other way counts as inactive or inconclusive.

What was measured:
[1] = qHTS assay for small molecule agonists of the p53 signaling pathway (AID 651631; calls by dose curve; also: nearly all actives have a fitted effect of over 15% in size)
In short: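 Readout was fluorescence from the LiveBLAzer FRET substrate, applied for 2 h at room temperature after 16 h compound exposure at 37 °C. Cells were the p53RE-bla HCT-116 line, with beta-lactamase driven by p53 response elements.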

[2] = qHTS assay for small molecules that induce genotoxicity in human embryonic kidney cells expressing luciferase-tagged ATAD5 (AID 651632); also: nearly all actives have a fitted effect of over 15% in size
In short: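 DMSO vehicle served as the control. HEK293T reporter cells, 16 hr at 37C, then 30 min Amplite at room temperature; ATAD5 induction is measured as luciferase activity.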

[3] = qHTS assay for small molecule agonists of the p53 signaling pathway - cell viability (AID 651633; calls by dose curve; also: series mostly up to about 83 µM; nearly all actives have a fitted effect of over 30% in size)
In short: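 p53RE-bla cells were treated with compound for 16 hours at 37 C. Cytotoxicity was then measured as CellTiter-Glo luminescence after 30 min at room temperature.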

[4] = qHTS assay for small molecules that induce genotoxicity in human embryonic kidney cells expressing luciferase-tagged ATAD5 - cell viability (AID 651634; calls by dose curve; also: nearly all actives have a fitted effect of over 25% in size)
In short: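 Here HEK293T cells with the ATAD5 luciferase reporter are incubated with test compounds for 15.5 hr, and cytotoxicity is then gauged by measuring protease activity in live cells using fluorescence.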

[5] = qHTS assay for small molecule disruptors of the mitochondrial membrane potential (AID 720635)
In short: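 HepG2 cells exposed to compound 1 hr at 37C, then Mito-MPS dye 30 min. Ratio read of aggregate (540/590 nm) versus monomer (490/535 nm) fluorescence.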

[6] = qHTS assay to test for compound auto fluorescence at 590 nm (red) in HepG2 cells (AID 720674)
In short: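 Fluorescence at 590 nm emission following 540 nm excitation was recorded from HepG2 wells one hour after compound transfer, with DMSO-only wells as vehicle and Rose Bengal sodium equivalency as the scale.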

[7] = qHTS assay to test for compound auto fluorescence at 460 nm (blue) in HEK293 cells (AID 720678)
In short: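 Blue-channel (Ex/Em 405/460 nm) intensity measured in HEK293 cultures after overnight compound exposure at 37C; signal expressed relative to triamterene. Cells plated 2,000 per well in 10% dialyzed FBS medium and allowed 4-5 hr to attach.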

[8] = qHTS assay to test for compound auto fluorescence at 590 nm (red) in HEK293 cells (AID 720679)
In short: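 Red-channel autofluorescence (Ex/Em 540/590 nm; Rose Bengal sodium reference) was measured after overnight 37C, 5% CO2 exposure of attached HEK293 cells, 2,000 per well in medium with 10% dialyzed FBS.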

[9] = qHTS assay to test for compound auto fluorescence at 535 nm (green) in HEK293 cells (AID 720680)
[10] = qHTS assay to test for compound auto fluorescence at 535 nm (green) in HEK293 cell free culture (AID 720682)
In short: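 Compounds were pin-transferred into cell-free DMEM with 10% FBS, and green fluorescence was read at excitation 485 nm and emission 535 nm. Intensities were expressed as fluorescein-equivalent values.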

[11] = qHTS assay to test for compound auto fluorescence at 590 nm (red) in HEK293 cell free culture (AID 720683)
In short: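 Cell-free wells of DMEM with 10% FBS received compound, and intrinsic fluorescence was read at excitation/emission 540/590 nm. Values expressed as equivalence to Rose Bengal sodium.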

[12] = qHTS assay to test for compound auto fluorescence at 590 nm (red) in HepG2 cell free culture (AID 720684)
In short: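 Auto fluorescence equivalency versus Rose Bengal sodium, red channel Ex/Em 540/590 nm; compounds in cell-free MEM/10% FBS; DMSO vehicle control.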

[13] = qHTS assay to test for compound auto fluorescence at 460 nm (blue) in HepG2 cell free culture (AID 720685)
In short: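 Cell-free plates of MEM plus 10% FBS received 23 nL compound or DMSO vehicle; blue-channel (405/460 nm) intensity scored against triamterene as reference fluorophore.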

[14] = qHTS assay to test for compound auto fluorescence at 535 nm (green) in HepG2 cell free culture (AID 720686)
[15] = qHTS assay to test for compound auto fluorescence at 460 nm (blue) in HepG2 cells (AID 720687)
In short: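 HepG2 cells in MEM with 10% FBS, attached overnight at 37 C, were exposed to compound or DMSO for 1 hr at 37 C, 5% CO2. Blue fluorescence was read at 405/460 nm, with triamterene as reference fluorophore.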

[16] = qHTS assay to test for compound auto fluorescence at 535 nm (green) in HepG2 cells (AID 720675)
[17] = qHTS assay to test for compound auto fluorescence at 460 nm (blue) in HEK293 cell free culture (AID 720681)
In short: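 Compounds were added to cell-free DMEM with 10% FBS and fluorescence read directly. The blue channel used 405 nm excitation and 460 nm emission, with triamterene as the reference fluorophore.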

[18] = target: Glucocorticoid receptor (Homo sapiens) (UniProt P04150); test: qHTS assay to identify small molecule agonists of the glucocorticoid receptor (GR) signaling pathway (AID 720691; active = well fitted activation curve with a large enough effect in the signal ratio in the repeat runs, not every such curve was filed as active; the % refers to the signal ratio)
Sequence of Glucocorticoid receptor (Homo sapiens) (P04150 whole entry, looked up): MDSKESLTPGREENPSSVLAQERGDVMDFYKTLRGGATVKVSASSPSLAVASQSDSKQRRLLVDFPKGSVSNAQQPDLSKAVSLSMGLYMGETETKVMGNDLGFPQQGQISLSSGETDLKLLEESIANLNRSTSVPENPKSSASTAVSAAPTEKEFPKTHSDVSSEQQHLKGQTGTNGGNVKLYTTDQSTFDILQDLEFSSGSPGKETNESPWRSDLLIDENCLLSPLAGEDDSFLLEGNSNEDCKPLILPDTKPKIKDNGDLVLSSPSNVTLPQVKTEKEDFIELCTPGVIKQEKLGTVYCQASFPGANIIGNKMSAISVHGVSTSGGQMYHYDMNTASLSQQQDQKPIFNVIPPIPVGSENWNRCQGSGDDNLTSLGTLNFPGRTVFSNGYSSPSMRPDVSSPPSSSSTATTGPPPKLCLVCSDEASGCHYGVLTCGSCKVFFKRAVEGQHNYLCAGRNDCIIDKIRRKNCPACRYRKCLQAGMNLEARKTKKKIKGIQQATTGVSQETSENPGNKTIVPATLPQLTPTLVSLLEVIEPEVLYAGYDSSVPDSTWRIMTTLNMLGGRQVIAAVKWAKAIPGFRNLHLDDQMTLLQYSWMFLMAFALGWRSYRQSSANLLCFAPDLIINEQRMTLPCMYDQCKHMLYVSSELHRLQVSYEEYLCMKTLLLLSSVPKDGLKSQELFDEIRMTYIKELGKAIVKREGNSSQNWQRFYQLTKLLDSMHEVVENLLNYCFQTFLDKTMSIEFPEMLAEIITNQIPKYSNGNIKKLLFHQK
In short: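 Compounds in DMSO, alongside positive controls, were added to GR-bla HeLa reporter cells and incubated 18 h at 37 C; GRE-driven beta-lactamase was detected by fluorescence after 2 h with FRET substrate at room temperature.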

[19] = target: Glucocorticoid receptor (Homo sapiens) (UniProt P04150); test: qHTS assay to identify small molecule antagonists of the glucocorticoid receptor (GR) signaling pathway (AID 720692; active = well fitted inhibition curve with a large enough effect in the signal ratio in the repeat runs, not every such curve was filed as active; the % refers to the signal ratio)
In short: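 In a 1536-well cell format, compounds were added 4 h after seeding GR-bla HeLa cells, together with dexamethasone at 5 nM final; reporter activity was measured by FRET-substrate fluorescence following 18 h at 37 C.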

[20] = qHTS assay for small molecule disruptors of the mitochondrial membrane potential - cell viability (AID 720634; calls by dose curve;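 also: human HepG2 liver cancer cells; series mostly up to about 83 µM; nearly all actives have a fitted effect of over 20% in size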)
In short: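 Viability of HepG2 cells is scored from ATP content by luminescence; cells are exposed to compound for 1 hr at 37 C and 5% CO2, then dosed with m-MPI dye before the CellTiter-Glo reagent.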
% is scaled to controls: 0 for no effect and ±100 for the full control effect.

O=C(Cl)CCl
inactive: Potency [1] | outcome [2] | Potency [3] | Potency [4] | Potency [5] | outcome [6] | outcome [7] | outcome [8] | outcome [9] | outcome [10] | outcome [11] | outcome [12] | outcome [13] | outcome [14] | outcome [15]

CC(C)(C)C(=O)Cl
inactive: Potency [1] | outcome [2] | Potency [3] | Potency [4] | Potency [5] | outcome [6] | outcome [16] | outcome [7] | outcome [8] | outcome [9] | outcome [17] | outcome [10] | outcome [11] | outcome [13] | outcome [14] | outcome [15] | Potency [18] | Potency [19]

CCN[C@@H](C)Cc1ccccc1
inactive: Potency [1] | outcome [2] | Potency [3] | Potency [4] | outcome [6] | outcome [16] | outcome [7] | outcome [8] | outcome [9] | outcome [17] | outcome [10] | outcome [11] | outcome [12] | outcome [13] | outcome [14] | outcome [15] | Potency [18]

COc1ccc(CN2CCNCC2)c(OC)c1OC
inactive: Potency [1] | outcome [2] | Potency [3] | Potency [4] | Potency [20] | fluorescence, relative to Rose Bengal [6] -0.414% [at 18.6 µM] | fluorescence, % of fluorescein control [16] 0.0608% [at 18.6 µM] | fluorescence, % of fluorescent control [8] 0.0575% [at 18.6 µM] | fluorescence, % of fluorescein [9] 0.0001% [at 18.6 µM] | activity change [10] -0.0737% [at 18.6 µM] | fluorescence, % of fluorescent control [11] -0.395% [at 18.6 µM] | fluorescence, % of fluorescent control [13] -0.057% [at 18.6 µM] | fluorescence, % of fluorescein control [14] -0.137% [at 18.6 µM] | fluorescence, % of fluorescent control [15] -0.0322% [at 18.6 µM] | Potency [18]

O=c1[nH]oc2c1CCNC2
inactive: Potency [1] | outcome [2] | Potency [3] | Potency [4] | outcome [6] | outcome [16] | outcome [7] | outcome [8] | outcome [9] | outcome [17] | outcome [10] | outcome [11] | outcome [12] | outcome [13] | outcome [14] | outcome [15] | Potency [18]

CCCCOC(C)=O
inactive: Potency [1] | outcome [2] | Potency [3] | Potency [4] | Potency [20] | outcome [6] | outcome [7] | outcome [8] | outcome [9] | outcome [17] | outcome [10] | outcome [11] | outcome [12] | outcome [13] | outcome [14] | outcome [15]

ClC(Cl)(Cl)Cl
inactive: Potency [1] | outcome [2] | Potency [3] | Potency [4] | Potency [5] | outcome [6] | outcome [16] | outcome [7] | outcome [8] | outcome [9] | outcome [17] | outcome [10] | outcome [11] | outcome [12] | outcome [13] | outcome [14] | outcome [15]

O=C(Cl)c1ccccc1
inactive: Potency [1] | outcome [2] | Potency [3] | Potency [4] | Potency [20] | outcome [6] | outcome [16] | outcome [8] | outcome [9] | outcome [10] | outcome [11] | outcome [13] | outcome [14] | outcome [15]

CN1COCN(Cc2cnc(Cl)s2)/C1=N\[N+](=O)[O-]
inactive: Potency [1] | outcome [2] | Potency [3] | Potency [4] | Potency [20] | outcome [6] | outcome [16] | outcome [8] | outcome [9] | outcome [17] | outcome [10] | outcome [11] | outcome [12] | outcome [13] | outcome [14] | outcome [15] | Potency [18] | Potency [19]

C=CC(=O)OCCN(C)C
inactive: Potency [1] | outcome [2] | Potency [3] | Potency [4] | Potency [5] | outcome [6] | outcome [16] | outcome [7] | outcome [8] | outcome [9] | outcome [17] | outcome [11] | outcome [12] | outcome [13] | outcome [14] | outcome [15] | Potency [18] | Potency [19]

CC(C)(C1CCC(O)CC1)C1CCC(O)CC1 (stereo not drawn)
inactive: Potency [1] | outcome [2] | Potency [3] | Potency [4] | Potency [20] | outcome [6] | outcome [7] | outcome [8] | outcome [9] | outcome [10] | outcome [11] | outcome [12] | outcome [13] | outcome [14] | outcome [15]

CC(C)C(C)(N)C#N (stereo not drawn)
inactive: Potency [1] | outcome [2] | Potency [3] | Potency [4] | Potency [20] | outcome [6] | outcome [16] | outcome [8] | outcome [9] | outcome [10] | outcome [11] | outcome [12] | outcome [14] | outcome [15] | Potency [18] | Potency [19]

CCCCS(=O)(=O)Cl
inactive: Potency [1] | outcome [2] | Potency [3] | Potency [4] | outcome [6] | outcome [16] | outcome [7] | outcome [8] | outcome [9] | outcome [17] | outcome [10] | outcome [11] | outcome [12] | outcome [13] | outcome [14] | outcome [15] | Potency [18]

CCCCCCCC(=O)Cl
inactive: Potency [1] | outcome [2] | Potency [3] | Potency [4] | Potency [20] | outcome [6] | outcome [16] | outcome [8] | outcome [9] | outcome [10] | outcome [11] | outcome [12] | outcome [13] | outcome [14] | outcome [15] | Potency [18] | Potency [19]

CCOC(=O)N(C)N=O
inactive: Potency [1] | outcome [2] | Potency [3] | Potency [4] | Potency [5] | outcome [6] | outcome [16] | outcome [7] | outcome [8] | outcome [9] | outcome [17] | outcome [11] | outcome [12] | outcome [13] | outcome [14] | outcome [15] | Potency [18] | Potency [19]
